Assay outcomes as filed in PubChem.
USP30 inh = human USP30 deubiquitinase inhibition | purified USP30, Ub-rhodamine cleavage fluorescence | inhibition, % at 25 µM | hit rate 5.3% among 47,000 | AID 1645860
Target sequence (Q70CQ3 whole entry, looked up): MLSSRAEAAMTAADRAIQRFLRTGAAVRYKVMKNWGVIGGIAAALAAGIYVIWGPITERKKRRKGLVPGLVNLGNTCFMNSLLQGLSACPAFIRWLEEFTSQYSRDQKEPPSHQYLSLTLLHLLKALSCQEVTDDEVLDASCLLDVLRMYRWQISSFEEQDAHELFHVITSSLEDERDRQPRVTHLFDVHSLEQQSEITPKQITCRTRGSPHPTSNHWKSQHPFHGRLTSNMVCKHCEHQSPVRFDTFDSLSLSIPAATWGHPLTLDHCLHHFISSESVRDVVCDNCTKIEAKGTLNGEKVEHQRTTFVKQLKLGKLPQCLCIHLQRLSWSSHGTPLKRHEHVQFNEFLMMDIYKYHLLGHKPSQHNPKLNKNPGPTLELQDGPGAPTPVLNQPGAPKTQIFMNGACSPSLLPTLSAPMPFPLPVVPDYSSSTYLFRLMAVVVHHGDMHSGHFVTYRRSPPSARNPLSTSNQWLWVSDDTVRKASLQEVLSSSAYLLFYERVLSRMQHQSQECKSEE
USP28 inh = blocks human USP28 ubiquitin-rhodamine cleavage. Q96RU2. purified USP28, Ub-rhodamine cleavage fluorescence, 30 min. inhibition, % at 25 µM. hit rate 3% among 47,000. AID 1645857
USP17 inh = human USP17-like deubiquitinase inhibition | A8MUK1 | purified USP17, Ub-rhodamine cleavage fluorescence, 3 h | inhibition, % at 50 µM | hit rate 6.5% among 47,000 | AID 1645855
Numbers stand for hits; – = inactive; · = no result shown. Compounds with a hit are over-represented: about 11% of the library has one in this group of screens. No stated cut-off is given here; in the data, active means inhibition above about 30%; inactive means the rest.

SMILES	USP30 inh	USP28 inh	USP17 inh
CCOC(=O)c1cc(C#N)c(NCc2ccccc2OC)nc1-c1ccccc1	–	–	–
Cc1ccc(N2CC(C(=O)Nc3cccc(-c4noc(C)n4)c3)CC2=O)cc1 (stereo not drawn)	–	–	–
Cc1cc(Nc2cnccn2)cc(C2CCCN2S(=O)(=O)c2c(C)noc2C)n1 (stereo not drawn)	–	–	–
Cc1cccc(S(=O)(=O)N2CCc3nc4ccccc4n3CC2)c1	–	–	84
Clc1ccc(COc2ccc(-c3nnco3)cc2)cc1Cl	–	–	–
O=C(Nc1cccc(F)c1)c1c(O)c2cnn(Cc3ccccc3)c2[nH]c1=O	–	–	–
CCN(CC)S(=O)(=O)c1ccc(C)c(NC(=O)CSc2nnc(-c3ccncc3)n2Cc2ccccc2)c1	–	–	–
CCOc1ccc(NC(=O)C(=O)CC(=O)c2ccc(OC)cc2)cc1	–	–	–
CCCc1noc(-c2ccc(-n3ncc(C(=O)N4CCCCC4)c3C)nc2)n1	38	–	–
O=C(NCCc1ccc(F)cc1)C1CCCN(C(=O)Cc2c[nH]c3ccccc23)C1 (stereo not drawn)	–	–	–
CCC(C)NC(=O)Cn1c(=O)[nH]c2c(-c3ccccc3)c[nH]c2c1=O (stereo not drawn)	·	·	38.0
CCOC(=O)c1sc2ccccc2c1S(=O)(=O)Nc1ccccc1	–	–	–
Cc1ccc(S(=O)(=O)N(C)C)cc1NC(=O)Cc1ccc(Cl)c(Cl)c1	–	92.5	–
CS(=O)(=O)N(Cc1ccco1)Cc1cc2ccccc2[nH]c1=O	–	–	–
O=C1CCSc2ccccc2N1Cc1ccc([N+](=O)[O-])cc1	33	–	–
COc1ccc(Cn2c(CO)cnc2SCC(=O)Nc2ccccc2OC)cc1	–	–	–
Cn1ccc2cc(C(=O)N3CCOCC3)ccc21	–	–	–
COc1ccc(S(=O)(=O)NCc2ccc3c(c2)cc(C)n3C)cc1	–	–	–
CCOc1cccc(CN2Cc3cccc(OCC)c3OCC2=O)c1	–	–	–
Cc1ccc2cccc(OCc3nnc(SCC(=O)c4ccc(Cl)cc4)n3C)c2n1	39.4	–	61.3
COc1cccc(NC(=O)[C@H](C)NC(=O)c2cc3c(OC)c(OC)ccc3[nH]2)c1	–	–	47
Cc1cnc(C2COCCN2C(=O)c2ccc3c(c2)OCO3)[nH]1 (stereo not drawn)	–	–	–
Cn1c2ccccc2c(=O)c2c(=O)n(-c3cccc(Cl)c3)c(-c3cccs3)nc21	–	–	30
COc1ccccc1OCC(=O)NCC(c1ccco1)N1CCOCC1 (stereo not drawn)	–	–	–
COc1cccc(S(=O)(=O)N2CCc3nc4ccccc4n3CC2)c1	–	–	–
SMILES	USP30 inh	USP28 inh	USP17 inh
CN(C(=O)C1(c2ccccc2)CC1)c1nc2c(s1)CCc1occc1-2	–	–	–
CS(=O)(=O)N[C@@H]1CN(Cc2cccc3ccccc23)C[C@H]1O	–	–	–
COc1cccc(NC(=O)COc2ccc3c(c2)CCC3)c1	–	–	–
COc1ccc(Cl)cc1NC(=O)Cn1c(=O)n(CCC(=O)N2CCc3ccccc3C2)c(=O)c2ccccc21	36	–	–
CC(C)=CCc1c(O)cc2c(c1C)OC(=O)c1c(C)c(Cl)c(O)c(CO)c1O2	39	49	37
O=C(Cc1cccc2ccccc12)Nc1nc2c(s1)CCc1ccccc1-2	–	–	–
Cc1ccc(-n2c(-c3cccs3)cn3c4c(=O)n(C)c(=O)n(C)c4nc23)cc1	–	–	36
Cc1cccc(NC(=O)Cn2c(=O)n(C3CC3)c(=O)c3nscc32)c1C	–	–	–
COc1cccc(C(=O)N2CCCn3cnc(CN4CCCC4=O)c3C2)c1	–	–	–
COc1ccc(-c2nc(-c3cccc(-c4ccn[nH]4)c3)no2)cc1F	–	–	–
O=C(NCc1ccccn1)c1ccc(-c2ccc(N3CCSCC3)nc2)cc1	82	33	60
CC(=O)NC(Cc1ccccc1)c1nc2ccccc2n1Cc1ccccc1C (stereo not drawn)	–	–	–
Cc1cc(C)c(NC(=O)c2cccc(-n3cnnn3)c2)c(C)c1	–	–	–
COc1ccc(CNC(=O)c2ccc(-c3ccc(N4CCCC4)nn3)cc2)c(OC)c1	–	–	–
COc1ccc(-n2nnc(C(=O)Nc3ccccc3)c2N)cc1	–	–	51
O=C1NC(Cc2c[nH]c3ccccc23)C(=O)NC1Cc1c[nH]c2ccccc12 (stereo not drawn)	–	–	–
O=C(Nc1ccc(-n2cccc2)cc1)c1cccc([N+](=O)[O-])c1	36.6	–	–
Cc1cc2c(cn1)C(=O)c1c(O)cc(O)cc1C2=O	–	33.5	–
Cc1cc(CCC2CN(C(=O)c3noc4c3CCCC4)CCO2)ncn1 (stereo not drawn)	–	–	–
CC(=O)c1ccc(N(C(=O)c2ccc(Cl)cc2)c2nc3ccccc3s2)cc1	–	–	–
